# Compound activity as filed in PubChem BioAssay.
# The list is not random: actives were taken first. Their share in the collection is about 5.3%.
# Sfp inh: inhibitors of Bacillus subtilis Sfp phosphopantetheinyl transferase; AID 1490; actives 3.5% (n = 310,000); Biochemical Sfp PPTase activity, qHTS; Potency, µM, without a hit: largest response in the series, negative = inhibition, usual class: inhibitors;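 also: the enzyme is Sfp with the accession as filed and its product quenches rhodamine fluorescence; potency is read from the fitted curve at half-maximal effect; 0% = enzyme reaction without inhibitor and -100% = no enzyme wells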
#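 Step 1, compound plus 15 nM Sfp-PPTase, 15 min, room temperature. Step 2, add rhodamine-CoA (5 uM) and BHQ-2-YbbR (12.5 uM). Step 3, read 525/598 nm fluorescence at 0 and 30 min.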
# KDM4E inh: inhibitors of human JMJD2E histone demethylase; JMJD2E catalytic domain, FDH-coupled NADH fluorescence (FDH is formaldehyde dehydrogenase); Potency, µM (highest dose often 57.1 µM), for the others: at the top dose activity change, negative = inhibition, usual class: inhibitors; actives 1.6% (n = 230,000); active = well fitted inhibition curve with a large enough effect, not every such curve was filed as active; inconclusive = small, poorly fitted or top-dose-only effect, or another doubt; inactive = no such curve, though single readings can be large or run the other way;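 also: potency is read from the fitted curve at half-maximal effect; 0% = wells with enzyme and -100% = buffer wells without enzyme; nearly all actives have a fitted effect of over 50% in size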
# Target sequence (B2RXH2 1-337 limits assumed): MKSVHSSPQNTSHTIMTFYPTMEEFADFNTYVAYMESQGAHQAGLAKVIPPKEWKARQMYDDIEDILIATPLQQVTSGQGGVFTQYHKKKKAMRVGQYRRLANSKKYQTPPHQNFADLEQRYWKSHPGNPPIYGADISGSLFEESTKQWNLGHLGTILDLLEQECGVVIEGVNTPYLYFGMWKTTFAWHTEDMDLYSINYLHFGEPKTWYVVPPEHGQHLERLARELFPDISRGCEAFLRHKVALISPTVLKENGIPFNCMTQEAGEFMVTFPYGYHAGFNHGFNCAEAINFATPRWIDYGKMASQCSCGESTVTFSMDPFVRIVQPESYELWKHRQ
# Tau fluor cs: counter-screen for tau fibril formation inhibitors. tau K18 P301L Alexa594 fluorescence, heparin fibrillization. Potency, µM (doses to about 57.7 µM), inactives show at the top dose activity change, negative = decrease. actives 0.93% (n = 280,000); also: potency is read from the fitted curve at half-maximal effect; nearly all actives have a fitted effect of over 55% in size
#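 Human tau K18 P301L (15 uM unlabeled, 0.24 uM Alexa 594-labeled) in 100 mM sodium acetate pH 7 with 20 uM heparin, 6 hr at 37 C. ThT 30 uM added, 1 hr ambient; Alexa 594 FP and total fluorescence read at 555/632 nm.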
# Tau ThT inhib: blocks human tau fibril formation measured by thioflavin T; recombinant tau K18 P301L (four-repeat tau fragment), heparin-induced fibrillization, ThT fluorescence; actives 2.1% (n = 270,000); Potency, µM (titrated, usually from 57.4 µM), for the others: at the highest dose activity, negative = inhibition, most hits filed as inhibitors; also: potency is read from the fitted curve at half-maximal effect; nearly all actives have a fitted effect of over 55% in size
# Target sequence (P10636 561-689 P618L limits assumed): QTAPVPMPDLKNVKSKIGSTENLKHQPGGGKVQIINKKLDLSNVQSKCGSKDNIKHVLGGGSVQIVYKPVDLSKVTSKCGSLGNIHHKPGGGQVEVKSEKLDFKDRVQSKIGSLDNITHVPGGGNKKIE
#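 K18 P301L tau (15 uM + 0.24 uM Alexa 594-tagged), heparin 20 uM, NaOAc pH 7, 6 h 37 C; ThT 30 uM, 1 h RT, ex 450/em 510 nm.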
# Tau fibril FP: tau fibrillization inhibition (FP); P10636; K18 P301L tau heparin fibrillization, Alexa594 FP, 6 h; Potency, µM (doses to about 57.7 µM), for inactives: top-dose activity, negative = inhibition, hits mostly inhibitors; actives 0.39% (n = 280,000); AID 1468; also: potency is read from the fitted curve at half-maximal effect; nearly all actives have a fitted effect of over 55% in size
#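 Read-out: fluorescence polarization of Alexa 594-labeled tau (0.24 uM), 555 nm excitation, 632 nm emission. Mixtures held 15 uM unlabeled K18 P301L, compound and 20 uM heparin, pH 7 acetate buffer, incubated 6 hr at 37 C.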
# FBPA coupling cs: inhibits coupling enzyme system, counter-screen for aldolase hits; coupling enzyme system counterscreen, AmpLite Red fluorescence; activity change, negative = inhibition, % at 58.2 µM, hits read low; actives 0.67% (n = 290,000); in the data active = activity change below about -30%
#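 Counterscreen of the coupled detection system alone, without aldolase: glyceraldehyde-3-phosphate coupling enzymes plus AmpLite Red readout. Compounds at 57.5 uM final, 10 min RT preincubation, 20 min RT reaction, fluorescence 525/598 nm.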
# * hit, by the source's call; ? = inconclusive; nt = no result given; [ ] = another dose, or the depositor's remark. Unless noted, calls follow the shape of the dose curve; as a rule, active = well fitted curve in the direction sought with a large enough effect; inconclusive = small, poorly fitted or top-dose-only effect, or another doubt; inactive = no such curve, though single readings can be large; an effect the other way counts as inactive or inconclusive. Unless noted, % is scaled to controls: 0 for no effect and ±100 for the full control effect.
SMILES,Sfp inh,KDM4E inh,Tau fluor cs,Tau ThT inhib,Tau fibril FP,FBPA coupling cs
COc1ccc2oc(=O)c(C(=O)NCc3ccccc3)cc2c1,24.2%,nt,nt,nt,nt,-0.2
COc1ccc(NC(=O)COC(=O)Cc2ccccc2[N+](=O)[O-])cc1OC,-5.2%,-14.6%,-9.3%,-9.8%,1.8%,0.1
CCc1ccc2oc(-c3ccc(OC)cc3)cc(=Nc3c(C)n(C)n(-c4ccccc4)c3=O)c2c1,79.4µM*,?,-30.0%,11.2µM*,9.5%,-1.1
c1ccc(CN2CCC3(CC2)Nc2ccccc2S3)cc1,79.4µM*,-10.0%,-22.1%,-14.0%,-2.3%,-1.7
O=c1cc(-c2cc(O)c(O)c([C@@H]3O[C@H](CO)[C@@H](O)[C@H](O)[C@H]3O)c2)oc2cc(O[C@@H]3O[C@H](CO)[C@@H](O)[C@H](O)[C@H]3O)cc(O)c12,-8.3%,nt,nt,nt,nt,-0.4
CCCCn1c(NS(=O)(=O)c2ccc(C)cc2)c(S(=O)(=O)c2ccccc2)c2nc3ccccc3nc21,11.7%,?,-7.6%,?,-15.0%,-52.7*
COc1ccc(COc2ccsc2C(=O)Nc2ccc(Cl)c(Cl)c2)cc1,56.2µM*,?,-12.6%,-13.9%,-11.1%,0.5
CCOc1ccc(C2C(=O)N(C3CCCCCC3)CC(=O)N2Cc2ccc(C)cc2)cc1OC (stereo unspecified),nt,nt,1.7%,2.6%,5.9%,nt
O=C(CSc1ccc2ccccc2c1)NCCc1ccc(O)c(O)c1,25.1µM*,?,-26.2%,?,8.8%,-9.9
CCOCCCn1c(SCC(=O)Nc2ccc(F)cc2)nc2c(sc3ccccc32)c1=O,nt,nt,?,-12.7%,-18.9%,nt
CC[C@H]1C(c2cccc(C)c2)=NN(c2ccccc2)[C@@H]1CO,1.2%,nt,31.6µM*[quencher],?,?,-0.7
NC(=S)N=Nc1c(O)[nH]c2ccccc12,?,-2.8%,-16.9%,?,-5.3%,0.7
Cc1cnc(CNc2ccnc(-c3ccccc3C(F)(F)F)n2)cn1,-9.4%,nt,nt,nt,nt,0.2
O=C(CN1C(=O)/C(=C/c2ccccc2)Sc2ccccc21)NCCCN1CCOCC1,0.5%,nt,nt,nt,nt,0.4
CSc1nc2cc(Oc3cccc(Cl)c3Cl)c(Cl)cc2[nH]1,?,-8.3%,?,?,12.6µM*,0.9
O=C(OCC(=O)N1c2ccccc2Sc2ccccc21)C1CC(=O)N(Cc2ccco2)C1 (stereo unspecified),-24.2%,-0.2%,-5.7%,?,-6.9%,3.6
Cn1c(N)c(C(=O)COC(=O)c2cc(-c3ccco3)nc3ccccc23)c(=O)n(C)c1=O,12.6µM*,?,?,?,2.2%,-1.1
Cc1nc2ccc(NC(=S)NC3CCCCC3)cc2nc1C,-2.4%,-8.2%,?,?,2.0%,-34.6*
CC1(COc2ccc(CC3SC(=O)NC3=O)cc2)CCCCC1 (stereo unspecified),14.3%,-3.4%,-0.7%,-0.2%,0.1%,4.5
COc1ccc(N=Cc2nc(-c3ccccc3)oc2OC(C)=O)cc1,-6.4%,12.5%,-29.6%,?,?,1.7
COc1cccc(Cn2c(=O)c(-c3ccc(Cl)cc3)nc3cnc(OC)nc32)c1,-8.1%,nt,nt,nt,nt,-0.7
CCN(CC)S(=O)(=O)c1ccc(OC)c(NC(=O)/C=C/c2ccco2)c1,25.1µM*,-18.9%,-16.4%,?,?,0.3
C[C@H](NC(=O)Cc1cc(F)cc(F)c1)C(=O)N[C@@H](C(=O)OC(C)(C)C)c1ccccc1,9.3%,nt,nt,nt,nt,0.2
COc1ccc(-c2n[nH]c(=S)n2-c2ccccc2C)cc1,?,nt,nt,nt,nt,5.4
CC(=O)Nc1c(O)nc(SCC(=O)Nc2nnc(SCc3ccccc3)s2)[nH]c1=O,35.5µM*,7.4%,?,?,?,20.7
